# Records with an inconclusive call do not appear. Where a call stands in place of a potency, no number is given. Calls of active or inactive are those of the source. Calls follow the shape of the dose curve; as a rule, active = well fitted inhibition curve with a large enough effect; inconclusive = small, poorly fitted or top-dose-only effect; inactive = no such curve, though single readings can be large or run the other way.
# Columns and labels:
# [1] = tested on: Zika virus NS2B-NS3 protease (unlinked complex); experiment: Primary screen GU Rhodamine qHTS for Zika virus inhibitors: Unlinked NS2B-NS3 protease assay (AID 1347159); also: nearly all actives have a fitted effect of over 60% in size
# In short: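 Buffer 10 mM Tris-HCl pH 8.0, 0.01% Tween 20. Unlinked protease 25 nM; compound preincubation 15 min, RT, protected from light. Substrate Rhod110, 1.5 microM; ~15% conversion in 15 min.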
# [2] = tested on: Zika virus NS2B-NS3 protease (linked construct); experiment: Primary screen NINDS Rhodamine qHTS for Zika virus inhibitors (AID 1347160); also: nearly all actives have a fitted effect of over 55% in size
# In short: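 Aprotinin served as in-plate control. Conditions: 25 nM linked NS2B-NS3, pH 8.0 Tris buffer, titrated compounds, 15 min preincubation and 15 min reaction with 1.5 microM Rhod110 substrate at room temperature.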
SMILES,Potency [1],Potency [2]
CC(C)=CCC[C@](C)(O[C@@H]1O[C@H](CO)[C@@H](O)[C@H](O)[C@H]1O)[C@H]1CC[C@]2(C)[C@@H]1[C@H](O)CC1[C@@]3(C)CC[C@H](O)C(C)(C)C3[C@@H](O[C@@H]3O[C@H](CO)[C@@H](O)[C@H](O)[C@H]3O)C[C@]12C (stereo partly drawn),inactive,inactive
Cc1ccc(C(=O)N(CCCN)C(c2nc3cc(Cl)ccc3c(=O)n2Cc2ccccc2)C(C)C)cc1 (stereo not drawn),inactive,inactive
COc1cc2ncnc(N3CCC(Oc4cnc5ccccc5n4)C3)c2cc1OC (stereo not drawn),inactive,inactive
CC(C)(F)C[C@@H](N[C@@H](c1ccc(-c2ccc(S(C)(=O)=O)cc2)cc1)C(F)(F)F)C(=O)NC1(C#N)CC1,inactive,inactive
